{
  "source": "the antibiotic and cytotoxicity screens of Wong et al. (2023)",
  "note": "Out of some 39,000 compounds screened, about 1,500 (3.8%) were called active. Only a selection was taken, and actives are over-represented in it overall.",
  "data": [
    {"tested_on": "HSkMC (human skeletal muscle cells)", "assay": "cytotoxicity call (relative viability < 0.9)", "details": "10 µM", "values": [
      {"smiles": "CCOC(=O)c1cc2c(c(-c3cccc(-c4cccc(F)c4)c3)n1)[C@H](CCO)N(S(=O)C(C)(C)C)C2", "note": "(stereo partly specified)", "cytotoxicity call": "inactive"},
      {"smiles": "C[C@@H]1CN([C@@H](C)CO)C(=O)Cc2cc(NS(=O)(=O)c3cccs3)ccc2O[C@@H]1CN(C)Cc1ccc(-c2ccccc2)cc1", "cytotoxicity call": "inactive"},
      {"smiles": "NC(=O)NCC#Cc1ccc2c(c1)[C@]1(C(=O)N2)[C@H](c2ccccc2OCCO)N2[C@H](c3ccccc3)[C@H](c3ccccc3)OC(=O)[C@H]2[C@@H]1C(=O)N1CCCCCCC1", "cytotoxicity call": "inactive"},
      {"smiles": "Cc1noc(C)c1NC(=O)Nc1ccc2c(c1)C(=O)N([C@@H](C)CO)C[C@H](C)[C@@H](CN(C)S(=O)(=O)c1ccc(Cl)cc1)OCCCC[C@@H](C)O2", "cytotoxicity call": "inactive"},
      {"smiles": "C[C@@H]1CN([C@@H](C)CO)C(=O)c2cc(NS(=O)(=O)c3cn(C)cn3)ccc2O[C@@H]1CN(C)C(=O)Nc1ccc(F)cc1", "cytotoxicity call": "inactive"},
      {"smiles": "CC[C@H](C)n1ncn(-c2ccc(N3CCN(c4ccc(OC[C@H]5CO[C@](Cn6cncn6)(c6ccc(Cl)cc6Cl)O5)cc4)CC3)cc2)c1=O", "cytotoxicity call": "active"},
      {"smiles": "CC(C)[C@@H](N)c1ncnn1C", "cytotoxicity call": "inactive"},
      {"smiles": "C[C@@H]1CN([C@@H](C)CO)C(=O)c2cccc(NC(=O)Nc3ccc(C(F)(F)F)cc3)c2O[C@@H]1CN(C)S(=O)(=O)c1ccc(Cl)cc1", "cytotoxicity call": "inactive"},
      {"smiles": "CN(c1c[nH]c(=O)[nH]c1=O)C1CCCCC1", "cytotoxicity call": "inactive"},
      {"smiles": "C[C@H](O)C#Cc1cnc2c(c1)C(=O)N([C@@H](C)CO)C[C@@H](C)[C@@H](CN(C)C(=O)Nc1ccc(C(F)(F)F)cc1)O2", "cytotoxicity call": "inactive"},
      {"smiles": "CC(C)NC(=O)Nc1ccc2c(c1)C(=O)N([C@H](C)CO)C[C@@H](C)[C@H](CN(C)Cc1ccccc1)OCCCC[C@H](C)O2", "cytotoxicity call": "inactive"},
      {"smiles": "OCCN1CCOCC1", "cytotoxicity call": "inactive"},
      {"smiles": "CN(C)CCOC(=O)COc1ccc(Cl)cc1.Cl", "cytotoxicity call": "inactive"},
      {"smiles": "C[C@@H]1CN([C@H](C)CO)C(=O)Cc2cc(NS(=O)(=O)c3cn(C)cn3)ccc2O[C@H]1CN(C)S(=O)(=O)c1ccc(F)cc1", "cytotoxicity call": "inactive"},
      {"smiles": "C[C@@H]1CN([C@H](C)CO)C(=O)Cc2cc(NS(=O)(=O)c3ccc(Cl)cc3)ccc2O[C@@H]1CN(C)Cc1ccc(Oc2ccccc2)cc1", "cytotoxicity call": "active"},
      {"smiles": "CCCCCCc1ccc(O)cc1O.Nc1c2ccccc2nc2ccccc12", "cytotoxicity call": "inactive"},
      {"smiles": "C[C@@H]1CN([C@@H](C)CO)C(=O)Cc2cc(NC(=O)C3CCCCC3)ccc2O[C@H]1CN(C)Cc1ccc(Cl)c(Cl)c1", "cytotoxicity call": "inactive"},
      {"smiles": "CCNC(=O)c1cc2c(c(-c3cccc(-c4cccc(F)c4)c3)n1)[C@@H](CCO)N([S@](=O)C(C)(C)C)C2", "cytotoxicity call": "inactive"},
      {"smiles": "CCCNC(=O)c1cc2c(c(-c3cccc(-c4cc5ccccc5o4)c3)n1)[C@H](CCO)N(C(=O)NC(C)C)C2", "cytotoxicity call": "inactive"},
      {"smiles": "C[C@H](CO)N1C[C@H](C)[C@H](CN(C)Cc2ccccc2C(F)(F)F)OCc2ccccc2-c2c(n(C)c3ccccc23)C1=O", "cytotoxicity call": "active"},
      {"smiles": "C=CCN1C(=O)[C@@]2(O[C@@H](CCO)[C@H]([Si](C)(C)F)[C@H]2C)c2cc(N3C(=O)c4cccc5cccc3c45)ccc21", "cytotoxicity call": "inactive"},
      {"smiles": "[N-]=[N+]=NCCOCCNC(=O)CCCOc1ccc(CS(=O)c2nnc(-c3ccc(F)cc3)o2)nc1", "note": "(stereo unspecified)", "cytotoxicity call": "active"},
      {"smiles": "C[C@@H]1CCCCO[C@H](CN(C)S(=O)(=O)c2ccc(F)cc2)[C@H](C)CN([C@@H](C)CO)C(=O)c2cc(NS(=O)(=O)c3ccc(Cl)cc3)ccc2O1", "cytotoxicity call": "inactive"},
      {"smiles": "C[C@@H]1CCCCO[C@H](CN(C)CC2CCCCC2)[C@@H](C)CN([C@@H](C)CO)C(=O)c2cc(NS(=O)(=O)c3cccs3)ccc2O1", "cytotoxicity call": "inactive"},
      {"smiles": "C[C@@H]1CN([C@@H](C)CO)C(=O)c2cccc(NC(=O)Nc3ccccc3)c2O[C@@H]1CN(C)Cc1ccc(Oc2ccccc2)cc1", "cytotoxicity call": "inactive"},
      {"smiles": "COc1ccc2cc(C(C)C(=O)O)ccc2c1", "note": "(stereo unspecified)", "cytotoxicity call": "inactive"},
      {"smiles": "C[C@@H]1CN([C@H](C)CO)C(=O)Cc2cc(NS(=O)(=O)c3ccc(F)cc3)ccc2O[C@H]1CN(C)Cc1ccc(Oc2ccccc2)cc1", "cytotoxicity call": "active"},
      {"smiles": "COc1ccc(NC(=O)Nc2ccc3c(c2)CC(=O)N([C@H](C)CO)C[C@H](C)[C@H](CN(C)Cc2ccc(Oc4ccccc4)cc2)O3)cc1", "cytotoxicity call": "inactive"},
      {"smiles": "C[C@@H]1CN([C@@H](C)CO)C(=O)c2cc(-c3cccc(C#N)c3)cnc2O[C@@H]1CN(C)C(=O)C1CCOCC1", "cytotoxicity call": "inactive"},
      {"smiles": "C[C@H](CO)N1C[C@H](C)[C@@H](CN(C)Cc2ccc(-c3ccccc3)cc2)Oc2ccc(NC(=O)Nc3ccccc3)cc2CC1=O", "cytotoxicity call": "inactive"},
      {"smiles": "C[C@H]1CN([C@@H](C)CO)C(=O)Cc2cc(NC(=O)Nc3ccc(C(F)(F)F)cc3)ccc2O[C@H]1CN(C)S(=O)(=O)c1ccc(Cl)cc1", "cytotoxicity call": "active"},
      {"smiles": "C[C@H](CO)N1C[C@H](C)[C@@H](CN(C)Cc2ccc(C(F)(F)F)cc2)Oc2ccc(NS(=O)(=O)c3ccc(Cl)cc3)cc2C1=O", "cytotoxicity call": "active"},
      {"smiles": "C[C@@H]1CN([C@@H](C)CO)C(=O)c2cc(NS(=O)(=O)c3ccc(F)cc3)ccc2O[C@H]1CN(C)Cc1ccc(-c2ccccc2)cc1", "cytotoxicity call": "inactive"},
      {"smiles": "C[C@@H]1CCCCO[C@@H](CN(C)S(=O)(=O)c2cccs2)[C@H](C)CN([C@H](C)CO)C(=O)c2cc(NC(=O)Nc3cccc4ccccc34)ccc2O1", "cytotoxicity call": "inactive"},
      {"smiles": "C=CCC[C@H](Cc1ccc(F)cc1)C(=O)OC[C@@H](Cc1c[nH]c2ccccc12)NC(=O)[C@@H](CC=C)CC(=O)N[C@@H](CO)Cc1ccccc1", "cytotoxicity call": "inactive"},
      {"smiles": "C[C@H]1CN([C@@H](C)CO)C(=O)Cc2cc(NC(=O)Nc3cccc4ccccc34)ccc2O[C@@H]1CN(C)C(=O)Nc1ccc(C(F)(F)F)cc1", "cytotoxicity call": "inactive"},
      {"smiles": "C[C@@H]1CN([C@H](C)CO)C(=O)c2cc(NC(=O)Nc3ccc(F)cc3)ccc2O[C@@H]1CN(C)Cc1ccc(C(F)(F)F)cc1", "cytotoxicity call": "inactive"},
      {"smiles": "C[C@H](CO)N1C[C@H](C)[C@@H](CN(C)Cc2ccc(Cl)c(Cl)c2)Oc2ccc(NS(=O)(=O)c3ccccc3)cc2CC1=O", "cytotoxicity call": "inactive"},
      {"smiles": "C[C@@H]1CCCCO[C@H](CN(C)C(=O)Nc2ccc3c(c2)OCO3)[C@@H](C)CN([C@H](C)CO)C(=O)c2cc(NC(=O)CCC(F)(F)F)ccc2O1", "cytotoxicity call": "inactive"},
      {"smiles": "COc1ccc(CN(C)C[C@H]2OCCCC[C@@H](C)Oc3ccc(NC(=O)Nc4cccc5ccccc45)cc3C(=O)N([C@@H](C)CO)C[C@@H]2C)cc1", "cytotoxicity call": "inactive"},
      {"smiles": "FC(F)(F)c1ccccc1/N=C1\\CCCc2ccccc21", "cytotoxicity call": "inactive"},
      {"smiles": "C[C@H](CO)N1C[C@H](C)[C@@H](CN(C)S(=O)(=O)c2ccc(Oc3ccccc3)cc2)OCc2cn(nn2)CCCC1=O", "cytotoxicity call": "inactive"},
      {"smiles": "C[C@H]1CN([C@@H](C)CO)C(=O)Cc2cc(NS(=O)(=O)c3cccs3)ccc2O[C@H]1CN(C)Cc1ccc(Cl)c(Cl)c1", "cytotoxicity call": "active"},
      {"smiles": "Cc1noc(C)c1S(=O)(=O)Nc1ccc2c(c1)C(=O)N([C@@H](C)CO)C[C@@H](C)[C@@H](CN(C)S(=O)(=O)c1cn(C)cn1)O2", "cytotoxicity call": "inactive"},
      {"smiles": "O=C(/C=C/c1ccc(O)c(O)c1)O[C@H]1[C@H](O)C[C@](OC(=O)/C=C/c2ccc(O)c(O)c2)(C(=O)O)C[C@H]1O", "cytotoxicity call": "inactive"},
      {"smiles": "C[C@@H]1CN([C@@H](C)CO)C(=O)c2cccc(NC(=O)NC3CCCCC3)c2O[C@H]1CN(C)Cc1ccc(Cl)c(Cl)c1", "cytotoxicity call": "inactive"},
      {"smiles": "C[C@H]1CCCCO[C@@H](CN(C)CC2CCCCC2)[C@@H](C)CN([C@@H](C)CO)C(=O)c2cc(NC(=O)Nc3ccc(F)cc3)ccc2O1", "cytotoxicity call": "inactive"},
      {"smiles": "C[C@H](CO)N1C[C@H](C)[C@H](CN(C)S(=O)(=O)c2ccc(F)cc2)Oc2ncc(C#CCN(C)C)cc2C1=O", "cytotoxicity call": "inactive"},
      {"smiles": "C[C@@H]1CN([C@@H](C)CO)C(=O)c2cc(NC(=O)Cn3cnnn3)ccc2O[C@@H]1CN(C)S(=O)(=O)c1ccccc1", "cytotoxicity call": "inactive"},
      {"smiles": "C[C@@H]1CCCCO[C@H](CN(C)S(=O)(=O)c2ccc(F)cc2)[C@@H](C)CN([C@@H](C)CO)C(=O)c2cc(NC(=O)Nc3ccc(F)cc3)ccc2O1", "cytotoxicity call": "inactive"},
      {"smiles": "C[C@@H]1CN([C@H](C)CO)C(=O)c2cccc(NC(=O)Nc3ccccc3)c2O[C@H]1CN(C)Cc1ccc(Cl)c(Cl)c1", "cytotoxicity call": "inactive"},
      {"smiles": "C[C@H](CO)N1C[C@H](C)[C@H](CN(C)C(=O)NC2CCCCC2)Oc2ccc(NC(=O)C3CC3)cc2CC1=O", "cytotoxicity call": "inactive"},
      {"smiles": "O=C(Nc1cc(Cl)ccc1Cl)c1cc(Br)ccc1NS(=O)(=O)c1ccc(Cl)c([N+](=O)[O-])c1", "cytotoxicity call": "inactive"},
      {"smiles": "C[C@@H]1CN([C@@H](C)CO)C(=O)c2cccc(NC(=O)Nc3ccc(C(F)(F)F)cc3)c2O[C@@H]1CN(C)C(=O)Nc1cccc2ccccc12", "cytotoxicity call": "active"},
      {"smiles": "C=CCC[C@@H](Cc1ccc(F)cc1)C(=O)O[C@H](CNC(=O)[C@@H](CC=C)CC(=O)N[C@@H](CO)Cc1ccccc1)c1ccccc1", "cytotoxicity call": "inactive"},
      {"smiles": "C[C@H](CO)N1C[C@H](C)[C@H](CN(C)Cc2ccc(Cl)c(Cl)c2)Oc2ccc(NC(=O)Nc3ccc4c(c3)OCO4)cc2C1=O", "cytotoxicity call": "inactive"},
      {"smiles": "Cc1noc(C)c1NC(=O)Nc1ccc2c(c1)CC(=O)N([C@@H](C)CO)C[C@H](C)[C@H](CN(C)S(=O)(=O)c1cn(C)cn1)O2", "cytotoxicity call": "inactive"},
      {"smiles": "COc1ccc(S(=O)(=O)Nc2ccc3c(c2)C(=O)N([C@H](C)CO)C[C@H](C)[C@H](CN(C)C(=O)Nc2c(C)noc2C)OCCCC[C@H](C)O3)cc1", "cytotoxicity call": "inactive"},
      {"smiles": "CC(C)NC(=O)N(C)C[C@H]1OCCCC[C@H](C)Oc2ccc(NS(C)(=O)=O)cc2C(=O)N([C@@H](C)CO)C[C@@H]1C", "cytotoxicity call": "inactive"},
      {"smiles": "CCCN(C)C[C@H]1OCCCC[C@@H](C)Oc2ccc(NC(=O)C3CCCCC3)cc2C(=O)N([C@H](C)CO)C[C@@H]1C", "cytotoxicity call": "inactive"},
      {"smiles": "COc1cc2c(cc1OC)CN(C[C@H]1C[C@H](c3ccccc3)O[C@H](c3ccc(NC(=O)CCCCCCC(=O)NO)cc3)O1)CC2", "cytotoxicity call": "active"}
    ]}
  ]
}
